Screens as filed in PubChem BioAssay.
The list is not random: actives were taken first. Their share in the collection is about 2.4%.
D2 PAM-1: positive allosteric modulators of human D2 dopamine receptor; P14416; HEK293 T-REx D2, calcium flux, EC20 dopamine potentiation; potentiation, % at 10 µM; actives 0.34% (n = 340,000);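 active = potentiation over 3 SD above the plate norm, cut at about 30% in these data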; also: 0% is about no effect
Target sequence (P14416 whole entry, looked up): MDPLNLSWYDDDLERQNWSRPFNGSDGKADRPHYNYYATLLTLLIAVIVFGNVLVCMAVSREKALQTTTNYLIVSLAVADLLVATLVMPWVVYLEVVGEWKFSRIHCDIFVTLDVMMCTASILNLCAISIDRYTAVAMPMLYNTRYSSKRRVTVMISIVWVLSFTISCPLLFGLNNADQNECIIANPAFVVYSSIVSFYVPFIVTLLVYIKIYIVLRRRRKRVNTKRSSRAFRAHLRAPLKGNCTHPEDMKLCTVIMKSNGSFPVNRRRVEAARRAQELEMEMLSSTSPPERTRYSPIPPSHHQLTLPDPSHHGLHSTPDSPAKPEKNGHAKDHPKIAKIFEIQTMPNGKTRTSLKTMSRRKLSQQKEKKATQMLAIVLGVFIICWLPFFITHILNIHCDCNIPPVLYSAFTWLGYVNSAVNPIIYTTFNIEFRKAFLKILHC
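Using a no-wash calcium dye in inducible, force-coupled HEK293 Trex cells expressing D2, we tracked fluorescence each second for 180 s after compound, then for 180 s after EC20 dopamine to detect augmented signalling.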
D2 ag-1: activates the human D2 dopamine receptor | P14416 | HEK293 T-REx D2 cells, calcium flux agonist mode | activation, % at 2 µM | actives 0.53% (n = 340,000) | AID 485358;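 active = activation over 3 SD above normal in the single-dose calcium agonist read, cut at about 30% in these data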; also: 0% is about no effect
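Calcium-flux readout, 1 cycle/sec over 180 s following compound pin transfer, in inducible HEK293 Trex D2 cells (force-coupled); dopamine controls included. Positive calcium responses during this window marked compounds as potential agonists.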
D2 ag-2: agonists of human D2 dopamine receptor (beta-arrestin). P14416. DiscoveRx PathHunter D2 beta-arrestin, luminescence, 90 min; 100% = 57 uM dopamine signal. activation, % (no concentration beside the values). actives 0.084% (n = 360,000). AID 624465; in the data active = activation above about 40%; inconclusive = between about 15% and that limit
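DiscoveRx PathHunter D2 beta-arrestin cells (2,100/well) attached overnight, then compound-stimulated 90 min at 37 C in HBSS/10 mM HEPES/0.1% Tween-20 buffer; beta-galactosidase complementation read by luminescence after 1 h at ambient temperature. Dopamine 57 uM final (EC100) as control.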
D2 antag: D2 dopamine receptor (human) antagonism. P14416. HEK293 TREx D2 cells, calcium flux, dopamine EC80. inhibition, % at 10 µM. actives 2% (n = 340,000). AID 485344; in the data active = inhibition above about 30%; inactive = below that, where a call was filed; also: 0% is about no effect
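Inhibition of EC80 dopamine-driven calcium flux, recorded kinetically, defines activity here; cells are a tetracycline-induced HEK293 T-REx line expressing force-coupled D2.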
D2 PAM-2: potentiates the human D2 dopamine receptor allosterically. P14416. DiscoveRx D2 beta-arrestin cells, luminescence, 90 min; 100% = 57 uM dopamine signal. potentiation, % (test concentration not listed). actives 0.23% (n = 360,000); in the data active = potentiation above about 50%; inconclusive = mostly about 30% to 49%
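PathHunter beta-arrestin assay in DiscoveRx D2 cells. Compounds were added with an EC20 of dopamine (50 nM final) for 90 min at 37 deg C. Luminescence was read 1 h after detection reagent, with 57 uM dopamine as the EC100 control.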
* hit, by the source's call; ? = inconclusive; / = no result given.

SMILES	D2 PAM-1	D2 ag-1	D2 ag-2	D2 antag	D2 PAM-2
CCOC(=O)Cc1ccc2sc(-c3ccccc3)nc2c1	5	-1	2	32*	-6
Nc1nnc(SCC(=O)Nc2ccccc2C(F)(F)F)s1	8	-2	/	/	/
CCOC(=O)c1cnn(CCOC(=O)Cc2cccs2)c1NC(=O)Cc1cccs1	2	0	-3	34*	-4
CCN(CC)c1nn2c(=O)c(C(=O)NCCc3ccc(C)cc3)cnc2s1	/	0	/	/	/
O=C1C2CCCCN2C(=O)N1CCN1CCN(c2cccc(Cl)c2)CC1 (configuration not stated)	/	/	2	/	-10
CCc1ccc(N(C(=O)CCC(=O)Nc2cc(C)on2)C(C(=O)NC2CCCC2)c2ccco2)cc1 (configuration not stated)	11	-1	-5	33*	-16
CC1CC(C)(C)OC(c2ccc(C(C)C)cc2)O1 (configuration not stated)	/	/	0	/	9
COc1ccc(-c2nc(NC(=O)c3ccco3)sc2C)cc1	/	/	-1	/	-3
COc1cccc(CNC(=O)c2nn(-c3ccccc3Cl)nc2CO)c1	1	-1	/	/	/
COCC1CCN(C(=O)c2cc(COc3ccc(OC)c4ccccc34)on2)C1 (configuration not stated)	/	/	2	/	24
CN1CCN(CCOCCOc2ccc(Br)cc2Cl)CC1	-34	-2	-4	31*	-6
O=C(CSc1nnc(-c2cccc(F)c2)o1)N1CCCC1	0	0	-4	32*	-4
N#CC1=C(N)C2=C(N3CCCCC3)CCCC2C1(C#N)C#N (configuration not stated)	17	1	3	-15	4
Cc1cc(OCC(=O)O/N=C(\N)c2ccccc2)ccc1Br	-11	30*	7	1	0
CCN(CC)C(=O)c1ccc(C)c(Br)c1	-6	0	0	31*	1
c1coc(CNC2CCCCC2)c1	32*	-1	-3	-13	-2
CCOC(=O)[C@@H]1[C@H]2COc3cc(OC)ccc3[C@@H]2N2C(=O)N(c3cccc(Cl)c3)C(=O)[C@@]12C	5	0	-4	-10	-6
CCCNC(=O)C1(C)CCN(C(=O)c2cccc(Cl)c2)C1 (configuration not stated)	/	/	-2	/	1
O=C(OCC(=O)N1CCc2ccccc21)c1ccc([N+](=O)[O-])o1	/	/	?	/	8
Cn1nnnc1Sc1ncnc2scc(-c3ccc(C(F)(F)F)cc3)c12	-5	-1	/	1	/
COc1cc(-c2onc3ccc(Br)cc23)cc(OC)c1OC	-1	0	?	-8	59*
CCN1CCN(C(=O)c2ccc3c(c2)N(Cc2ccccc2)C(=O)c2ccccc2S3(=O)=O)CC1	-23	0	-2	40*	-13
Cc1ccc(CN2CCN(/N=C/c3cccs3)CC2)cc1	-25	-1	-1	34*	-30
Cn1c(-c2nonc2NC(=O)c2ccc(C(C)(C)C)cc2)nc2ccccc21	2	1	/	44*	/
NC(c1csc(Nc2cnccn2)n1)c1ccccc1Cl (configuration not stated)	/	/	-5	/	-4
SMILES	D2 PAM-1	D2 ag-1	D2 ag-2	D2 antag	D2 PAM-2
Clc1ccc(-c2cn3c(n2)SCC3)cc1	-8	0	-5	-12	-5
Cc1nnc(Sc2nc3c(c(=O)[nH]c(=O)n3C)n2CCc2ccccc2)s1	2	-1	5	50*	-1
CCCOC(=O)c1ccc(NC(=O)c2nc3nc(C)cc(C)n3n2)cc1	31*	-1	-3	8	-8
COc1cc(OC)c(NC(=O)N2CCc3c([nH]c4ccccc34)C2c2ccccc2F)cc1Cl (configuration not stated)	-1	/	/	/	/
CCc1ccccc1NC(=O)N1CC(C)Sc2ccccc21 (configuration not stated)	3	-1	/	/	/
CCc1nc2c(OCCC3CCCCC3)cccn2c1N(C)C(=O)C(C)C	/	/	-5	/	-14
Cc1ccc(S(=O)(=O)N2CCOCC2)cc1C(=O)OCC(=O)NC1CC1	1	0	-2	1	-2
Cc1ccc(S(=O)(=O)CCC(=O)O)cc1C	-2	0	2	36*	-5
Nn1c(SC/C=C/c2ccccc2)nnc1-c1ccncc1	18	0	-5	38*	-13
COc1ccc(C2=CC(=O)C[C@H](c3ccc(OC)cc3)C2)cc1	0	/	-2	/	-8
Cc1ccc(NC(=O)N(C2=NCC(C)S2)c2ccccc2)cc1 (configuration not stated)	/	/	2	/	-8
Cc1ccc(NC(=S)N2CCN(S(=O)(=O)c3ccccc3)CC2)cc1C	-1	-1	-1	-9	-5
Fc1cccc(CCN2CCNC[C@@H]2CC2CCCCC2)c1	-2	0	-3	-2	-17
CCCCCn1c(=O)[nH]c2cc(C(=O)N3CCN(c4cccc(Cl)c4)CC3)ccc2c1=O	8	1	/	/	/
Cc1cc(C(=O)O)c2c(=O)n(C)c(=O)n(C)c2n1	3	0	/	/	/
Cc1ccc(N2CC(C(=O)N3CCC(C(=O)Nc4cccc(Br)c4)CC3)CC2=O)cc1 (configuration not stated)	4	0	-2	39*	-15
Cc1cc(C)n2nc(C(=O)OCC(=O)Nc3ccc(Cl)cc3)nc2n1	/	/	1	/	0
C/C(CC(=O)N1CCN(C=O)CC1)=N\NC(=O)c1ccc([N+](=O)[O-])cc1	3	0	6	3	-2
CCOC(=O)C1(CCOc2ccccc2)CCN(Cc2ccc(C)o2)CC1	-17	-1	-1	42*	-19
COc1ccc(-c2oc3ncnc(NCCCN(C)C)c3c2-c2ccc(OC)cc2)cc1	-22	-2	-3	54*	-15
O=C(CSc1nnc(-c2cccnc2)n1Cc1ccccc1)NCc1ccccc1	-5	0	-1	35*	-10
COc1ccccc1N1CCN(S(=O)(=O)c2c(C)sc3ncn(CC(=O)Nc4ccc(C)cc4Br)c(=O)c23)CC1	8	1	/	/	/
COCC(=O)N/N=C/c1c(C)[nH]n(-c2ccccc2)c1=O	33*	0	-4	4	-10
N#CC1=C(c2ccccc2)/C(=C/c2ccccc2)OC1=O	9	2	0	35*	-13
Cc1ccc(C(=O)NC(=S)Nc2ccc(Oc3ccc(Cl)cc3)cc2)cc1	37*	0	-3	0	-4
CCN(CC)S(=O)(=O)c1ccc(N2CCc3ccccc3C2)nc1	34*	-2	-9	-5	-16
CC1(C)CC(N(Cc2cccs2)C(=O)c2ccco2)CCO1 (configuration not stated)	33*	1	0	-7	8
